Experimental data taken from PubChem BioAssay AID1159580 (chemical genetic matrix, 2015).
The campaign covered roughly 5,500 compounds. About 2,000 (36%) were called active. Not shown: some 18% with an inconclusive outcome. Rule as the data show it: active = normalized growth mostly below about 0.91 (no sharp cut-off); inconclusive = no clear call, values can overlap the other calls; inactive = mostly above about 0.92. The list shows a part of the results.

Test: chemical genetic growth profiling, strain panel (AID 1159580);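 also: tested at 20 µM; growth read once vehicle control cultures reached saturation at 30 °C; 1 = growth at the plate median or of vehicle wells; lower values mean less growth of the strain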
Details: S. cerevisiae deletion strains, growth OD

Measured: normalized growth

COc1cc2oc3cc(OC)c(OC)c(CC=C(C)C)c3c(=O)c2c(OC)c1CC=C(C)C
inactive: locus YHR030C, strain SLT2, hits give low values 0.934 | locus YHR079C, strain IRE1, hits give low values 0.927 | locus YJL095W, strain BCK1, hits give low values 0.918 | locus YJR066W, strain TOR1, hits give low values 0.885 | locus YLR113W, strain HOG1, hits give low values 0.895 | locus YNL183C, strain NPR1, hits give low values 0.862 | locus YOR231W, strain MKK1, hits give low values 0.905 | locus YPL256C, strain CLN2, hits give low values 0.955
